Measurements as given in PMC10163288.
The list is a sample of the results. How many sequences the whole screen found active is unknown. A number with no mark means an inactive call.

B1: il2ra_site1_3nfp_sap_17_mot_HHH_b1_06312_000000077_0001_1_18_H_._HHH_b1_02603_af2_0001_0000500014_0000001_0_0001_af2pred_0001_af2pred_1 (protein)
chain: SSSSDVEEFLEEIKEELREALEKGDARLAARIFKEASKKLREKGNPELAEELYEFLRKLISSSSS
B2: il2ra_site2_2erj_sap_25_mot_HHH_b1_02841_000000060_0001_43_57_H_._HHH_b1_02445_af2_0001_0000300014_0000001_0_0001 (protein)
chain: SSSSDTEERVEEVLEEARKAYEEGDLHEVYRLAVEAMRIASENNDQEALELVLRFIEELSSSSSS
B3: il2ra_site1_2b5i_sap_8_mot_HHH_b1_04517_000000040_0001_39_52_H_._HHH_b2_05314_0001_0000400027_0000001_0_0001_af2pred_dldesign_0_af2pred (protein)
chain: SSSDPKALAETAAAIVEELEEKYNLNLEQSAVLERLAVELVWKGVSPEEIRRRLEALAKELSSSS
B4: il2ra_site1_1z92_normal_mot_01209686ea234b34325f918445e6eade_0001_af2_000000154_0001_18_33_H_._HHH_b1_01021_0001_0000100004_0000001_0_af2pred_0001_1_af2pred_swa … (protein)
chain: SSSSSDELEEFIEELVKELGLDEEAKETLERLLEKLQEQGVSERAIRRALERMARRMRGSSSSSS
B5: il2ra_site2_3nfp_sap_11_mot_HHH_b1_00882_af2_000000293_0001_1_18_H_._HHH_b1_01194_af2_0001_0000300012_0000001_0_0001 (protein)
chain: SSSSSSSLYELLQEAVEAAKNGNPEEAKEILEQALEEAREAGDEEAEHFIEWFIKAVRSSSSSSS
B6: il2ra_site2_2erj_normal_mot_HHH_b1_04373_af2_000000118_0001_18_33_H_._HHH_b2_00961_af2_0001_0000900028_0000001_1 (protein)
chain: SSSSSDEEEVERRVRELLEEAEKVDLEEAYKLAVEALHLAAENRDPELLRLILEWVEKHSSSSSS
B7: il2ra_site2_3nfp_sap_15_mot_HHH_b1_02990_000000128_0001_41_58_H_._HHH_b1_03794_0001_0000400021_0000001_0_0001 (protein)
chain: SEAEEIIKLIAELLGTPPERVRERVEDAAEIVNRPPEEAAAYLLAQVALELGDPELEKEAKRLSR
B8: il2ra_site2_2erj_sap_28_mot_HHH_b1_08185_000000106_0001_41_55_H_._HHH_b2_03845_af2_0001_0001200037_0000001_0_0001 (protein)
chain: SSSSDEEEERLEELVERAERLLKEGNPEEAWEVLREAATLAWELGDEEIWSRLSKLTAEVASSSS
B9: il2ra_site1_1z92_normal_mot_54e474eed2d0515e81978198f0f96ec2_0001_000000202_0001_15_30_H_._8eb524b276bbb897fd8f0cca34c37a2d_0001_af2_0001_0000300018_0000001_0_a … (protein)
chain: DVEEEIEEALKELGVPPEEIKVVKRDFRLAREAGIPPEQVLRALINAARASGDEELTEALELVLK
B10: il2ra_site1_3nfp_normal_mot_e80b558ee5422d85aa46efdc370d0602_0001_af2_000000114_0001_54_65_H_._HEEHE_2247_0002_0000400019_0000001_0_af2pred_0001_af2pred (protein)
chain: DRQEILQEDAELISKVAGVTSVHVEVENGHVTVTVEADNRRARALLRILREAAKIAGLEVEITIE
B11: il2ra_site2_2erj_normal_mot_HHH_b1_02757_000000121_0001_41_57_H_._HHH_b1_02256_0001_0000700046_0000001_0_af2pred_0001_af2pred (protein)
chain: SSSSSSSVEEEVKELLEQAKHIPDIREALKVLEEADRLALENDNEELLELITRVLRELSSSSSSS
B12: il2ra_site2_2erj_normal_mot_HHH_b2_04744_000000294_0001_42_58_H_._HHH_b1_07967_af2_0001_0000500022_0000001_0 (protein)
chain: SSSSDEEERLEELLKELEELSRKRDFHRFAEVFSEILELVEENNDEEAALIAFRIMREHFGSSSS
B13: il2ra_site1_2b5i_normal_mot_f5ff40796168375b462bec8614a1db4a_0001_1_000000138_0001_53_65_H_._HHH_b2_01775_0001_0000500027_0000001_0_af2pred_dldesign_0_af2pred (protein)
chain: SSSSSSEKRELIQALIDEAKKEEDKRLAKRLLLLALRLARKHNDEELIAEIEALLKELESSSSSS
B14: il2ra_site2_2erj_sap_16_mot_HHH_b2_07792_af2_000000252_0001_18_34_H_._HHH_b1_07975_af2_0001_0000200006_0000001_0_0001 (protein)
chain: SSSSSDTEEEVEELLEQAKRITDLREVYRLAVEALHLAARVQDPELQRLVAEVVEELSRSSSSSS
B15: il2ra_site2_2erj_sap_19_mot_HHH_b2_01275_af2_000000073_0001_23_39_H_._HHH_b1_01063_af2_0001_0000200019_0000001_0_0001 (protein)
chain: SSSSDKLRELYELAVEVLRAVARGDEEEAERLLEEAKELAEELDSPNAREALENNKRLLKSSSSS
B16: il2ra_site2_2erj_sap_14_mot_HHH_b2_01204_af2_000000056_0001_19_34_H_._HHH_b2_03878_0001_0000200011_0000001_0_0001 (protein)
chain: SSSSDWLHELYELASEITRLLAEGDPEEARRLLEELEELAEENDSPNAEEIVERLEKKIESSSSS
B17: il2ra_site1_2b5i_sap_14_mot_HHH_b2_01684_af2_000000128_0001_1_17_H_._HHH_b1_05605_0001_0000200010_0000001_0_0001_af2pred_dldesign_0_af2pred (protein)
chain: SSSSSSSSDRRALLEEANKAFQAGDVEALEALLERAEAAGWEKVARTIRKAIEALLESSSSSSSS
B18: il2ra_site1_2b5i_sap_9_mot_HHH_b2_02740_000000236_0001_1_21_H_._HHH_b1_02398_0001_0000300016_0000001_0_0001 (protein)
chain: SSSSDDELFHEIDELFREASRLFLNGNPEEAEKVLEKAIRLAEEGGDESTAEDLRRFLELLSSSS
B19: il2ra_site2_3nfp_sap_25_mot_HHH_b2_06150_000000217_0001_39_53_H_._HHH_b2_05014_af2_0001_0000300011_0000001_0_0001 (protein)
chain: DEVSEVIWRLREEGDPELAFLLFAVRADVLYKHDPELEEELEKLIELAERDPEKAKELAEELLRR

biological target: il2ra, P01589; assay: yeast display titration
Sequence (P01589 whole entry): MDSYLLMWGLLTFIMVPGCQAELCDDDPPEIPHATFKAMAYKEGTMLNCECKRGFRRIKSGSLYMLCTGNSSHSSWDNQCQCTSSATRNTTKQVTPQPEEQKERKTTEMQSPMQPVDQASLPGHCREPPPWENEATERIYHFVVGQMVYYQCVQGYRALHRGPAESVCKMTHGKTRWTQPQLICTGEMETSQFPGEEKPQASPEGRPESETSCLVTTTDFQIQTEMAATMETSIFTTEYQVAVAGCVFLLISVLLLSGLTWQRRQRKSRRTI

Row | Binder | apparent Kd
1 | B1 | no binding seen
2 | B2 | no binding seen
3 | B3 | no binding seen
4 | B4 | no binding seen
5 | B5 | no binding seen
6 | B6 | no binding seen
7 | B7 | no binding seen
8 | B8 | no binding seen
9 | B9 | no binding seen
10 | B10 | no binding seen
11 | B11 | no binding seen
12 | B12 | no binding seen
13 | B13 | no binding seen
14 | B14 | no binding seen
15 | B15 | no binding seen
16 | B16 | no binding seen
17 | B17 | no binding seen
18 | B18 | no binding seen
19 | B19 | no binding seen
